Laboratory results as given in PubChem BioAssay AID1159580 (chemical genetic matrix, 2015).
Out of some 5,500 compounds screened, about 2,000 (36%) were called active. Inconclusive results (about 18%) are left out. Rule as the data show it: active = normalized growth mostly below about 0.91 (no sharp cut-off); inconclusive = no clear call, values can overlap the other calls; inactive = mostly above about 0.92. Some of the results follow.

Test: chemical genetic growth profiling, strain panel (AID 1159580);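 also: tested at 20 µM; growth read once vehicle control cultures reached saturation at 30 °C; 1 = growth at the plate median or of vehicle wells; lower values mean less growth of the strain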
Conditions: growth OD

Measured: normalized growth

C=CCN1CC[C@]23c4c5ccc(O)c4OC2C(=O)CC[C@@]3(O)[C@H]1C5 (some centres not stated)
inactive: S. cerevisiae deletion strains, locus YJR075W, strain HOC1, stronger effect = lower value 1 | S. cerevisiae deletion strains, locus YKL009W, strain mrt4, stronger effect = lower value 0.977 | S. cerevisiae deletion strains, locus YKL068W, stronger effect = lower value 0.993 | S. cerevisiae deletion strains, locus YKL085W, strain MDH1 (second series), stronger effect = lower value 1 | S. cerevisiae deletion strains, locus YKL085W, strain MDH1, stronger effect = lower value 1 | S. cerevisiae deletion strains, locus YKL160W, strain elf1, stronger effect = lower value 0.975 | S. cerevisiae deletion strains, locus YKL190W, strain CNB1, stronger effect = lower value 1 | S. cerevisiae deletion strains, locus YKR001C, strain vps1, stronger effect = lower value 0.989 | S. cerevisiae deletion strains, locus YKR026C, strain gcn3, stronger effect = lower value 0.979 | S. cerevisiae deletion strains, locus YKR091W, strain srl3, stronger effect = lower value 0.973 | S. cerevisiae deletion strains, locus YLL001W, strain dnm1, stronger effect = lower value 0.983 | S. cerevisiae deletion strains, locus YLL026W, stronger effect = lower value 0.988 | S. cerevisiae deletion strains, locus YLL041C, strain sdh2, stronger effect = lower value 0.963 | S. cerevisiae deletion strains, locus YLR027C, strain aat2, stronger effect = lower value 0.976 | S. cerevisiae deletion strains, locus YLR039C, strain RIC1, stronger effect = lower value 1 | S. cerevisiae deletion strains, locus YLR058C, strain SHM2, stronger effect = lower value 1.01 | S. cerevisiae deletion strains, locus YLR102C, strain apc9, stronger effect = lower value 0.998 | S. cerevisiae deletion strains, locus YLR113W, strain HOG1, stronger effect = lower value 0.973 | S. cerevisiae deletion strains, locus YLR221C, strain rsa3, stronger effect = lower value 0.982 | S. cerevisiae deletion strains, locus YLR258W, strain gsy2, stronger effect = lower value 0.983 | S. cerevisiae deletion strains, locus YLR262C, strain YPT6 (second series), stronger effect = lower value 0.97 | S. cerevisiae deletion strains, locus YLR262C, strain YPT6, stronger effect = lower value 1.04 | S. cerevisiae deletion strains, locus YLR268W, strain sec22, stronger effect = lower value 1.04 | S. cerevisiae deletion strains, locus YLR320W, strain mms22, stronger effect = lower value 0.969 | S. cerevisiae deletion strains, locus YLR330W, strain CHS5, stronger effect = lower value 1.01 | S. cerevisiae deletion strains, locus YLR342W, strain FKS1 (second series), stronger effect = lower value 1.01 | S. cerevisiae deletion strains, locus YLR342W, strain FKS1, stronger effect = lower value 0.962 | S. cerevisiae deletion strains, locus YLR357W, strain rsc2, stronger effect = lower value 0.939 | S. cerevisiae deletion strains, locus YLR370C, strain arc18, stronger effect = lower value 0.973 | S. cerevisiae deletion strains, locus YLR371W, strain rom2, stronger effect = lower value 0.976 | S. cerevisiae deletion strains, locus YLR384C, strain iki3, stronger effect = lower value 0.963 | S. cerevisiae deletion strains, locus YLR418C, strain cdc73, stronger effect = lower value 0.999 | S. cerevisiae deletion strains, locus YML016C, strain PPZ1, stronger effect = lower value 1.01 | S. cerevisiae deletion strains, locus YML032C, strain rad52, stronger effect = lower value 1.02 | S. cerevisiae deletion strains, locus YML120C, strain ndi1, stronger effect = lower value 0.974 | S. cerevisiae deletion strains, locus YML124C, strain tub3, stronger effect = lower value 0.991 | S. cerevisiae deletion strains, locus YMR058W, strain fet3, stronger effect = lower value 0.98 | S. cerevisiae deletion strains, locus YMR078C, strain ctf18, stronger effect = lower value 1 | S. cerevisiae deletion strains, locus YMR125W, strain sto1, stronger effect = lower value 0.936 | S. cerevisiae deletion strains, locus YMR129W, stronger effect = lower value 0.954 | S. cerevisiae deletion strains, locus YMR205C, strain PFK2, stronger effect = lower value 0.979 | S. cerevisiae deletion strains, locus YMR223W, strain ubp8, stronger effect = lower value 0.99 | S. cerevisiae deletion strains, locus YMR231W, strain pep5, stronger effect = lower value 0.977 | S. cerevisiae deletion strains, locus YMR263W, strain SAP30, stronger effect = lower value 1.02 | S. cerevisiae deletion strains, locus YMR307W, strain GAS1, stronger effect = lower value 1.05 | S. cerevisiae deletion strains, locus YNL067W, strain RPL9B, stronger effect = lower value 1.02 | S. cerevisiae deletion strains, locus YNL071W, strain lat1, stronger effect = lower value 0.956 | S. cerevisiae deletion strains, locus YNL128W, strain TEP1, stronger effect = lower value 1.01 | S. cerevisiae deletion strains, locus YNL153C, strain GIM3, stronger effect = lower value 1.02 | S. cerevisiae deletion strains, locus YNL183C, strain NPR1, stronger effect = lower value 0.941 | S. cerevisiae deletion strains, locus YNL209W, strain ssb2, stronger effect = lower value 0.945 | S. cerevisiae deletion strains, locus YNL233W, strain BNI4, stronger effect = lower value 1.03 | S. cerevisiae deletion strains, locus YNL248C, strain rpa49, stronger effect = lower value 0.948 | S. cerevisiae deletion strains, locus YNL250W, strain rad50, stronger effect = lower value 0.988 | S. cerevisiae deletion strains, locus YNL271C, strain bni1, stronger effect = lower value 0.998 | S. cerevisiae deletion strains, locus YNL298W, strain CLA4, stronger effect = lower value 1.01 | S. cerevisiae deletion strains, locus YNL307C, strain MCK1, stronger effect = lower value 0.996 | S. cerevisiae deletion strains, locus YNL322C, strain KRE1 (second series), stronger effect = lower value 0.927 | S. cerevisiae deletion strains, locus YNL322C, strain KRE1, stronger effect = lower value 1 | S. cerevisiae deletion strains, locus YNR049C, strain mso1, stronger effect = lower value 0.973 | S. cerevisiae deletion strains, locus YNR052C, strain pop2, stronger effect = lower value 1 | S. cerevisiae deletion strains, locus YOL006C, strain TOP1, stronger effect = lower value 1.07 | S. cerevisiae deletion strains, locus YOL012C, strain htz1 0.779 | S. cerevisiae deletion strains, locus YOL147C, strain pex11, stronger effect = lower value 0.996 | S. cerevisiae deletion strains, locus YOR001W, strain rrp6, stronger effect = lower value 0.97 | S. cerevisiae deletion strains, locus YOR061W, strain CKA2, stronger effect = lower value 1.02 | S. cerevisiae deletion strains, locus YOR069W, strain VPS5, stronger effect = lower value 1.01 | S. cerevisiae deletion strains, locus YOR070C, strain gyp1, stronger effect = lower value 0.964 | S. cerevisiae deletion strains, locus YOR080W, strain dia2, stronger effect = lower value 0.969 | S. cerevisiae deletion strains, locus YOR083W, strain WHI5, stronger effect = lower value 0.979 | S. cerevisiae deletion strains, locus YOR106W, strain vam3, stronger effect = lower value 0.948 | S. cerevisiae deletion strains, locus YOR136W, strain idh2, stronger effect = lower value 0.995 | S. cerevisiae deletion strains, locus YOR144C, strain elg1, stronger effect = lower value 1 | S. cerevisiae deletion strains, locus YOR184W, strain ser1, stronger effect = lower value 0.998 | S. cerevisiae deletion strains, locus YOR231W, strain MKK1, stronger effect = lower value 0.994 | S. cerevisiae deletion strains, locus YOR265W, strain rbl2, stronger effect = lower value 0.983 | S. cerevisiae deletion strains, locus YOR270C, strain vph1, stronger effect = lower value 0.935 | S. cerevisiae deletion strains, locus YOR290C, strain snf2, stronger effect = lower value 0.968 | S. cerevisiae deletion strains, locus YOR316C, strain cot1, stronger effect = lower value 0.994 | S. cerevisiae deletion strains, locus YPL051W, strain arl3, stronger effect = lower value 0.983 | S. cerevisiae deletion strains, locus YPL055C, strain LGE1, stronger effect = lower value 1.01 | S. cerevisiae deletion strains, locus YPL078C, strain atp4, stronger effect = lower value 0.968 | S. cerevisiae deletion strains, locus YPL106C, strain sse1, stronger effect = lower value 0.957 | S. cerevisiae deletion strains, locus YPL240C, strain hsp82, stronger effect = lower value 0.965 | S. cerevisiae deletion strains, locus YPL241C, strain CIN2, stronger effect = lower value 1.01 | S. cerevisiae deletion strains, locus YPL256C, strain CLN2, stronger effect = lower value 0.979 | S. cerevisiae deletion strains, locus YPR119W, strain clb2, stronger effect = lower value 1 | S. cerevisiae deletion strains, locus YPR141C, strain kar3, stronger effect = lower value 0.996 | S. cerevisiae deletion strains, locus YPR163C, strain tif3, stronger effect = lower value 0.996 | S. cerevisiae deletion strains, locus YPR167C, strain met16, stronger effect = lower value 1 | S. cerevisiae deletion strains, strain wtn01, stronger effect = lower value 1.01 | S. cerevisiae strains, strain wild type, stronger effect = lower value 1.01
